Bioassay records as filed in PubChem.
Hits are enriched below; roughly 1.1% of the tested compounds scored in any of these assays.
TcdB GH inh: TcdB glycohydrolase inhibition; AID 652162; inhibition, % at 9.99 µM; P18177; 350,000 compounds, 0.24% hits; TcdB glycohydrolase enzymatic assay, plate reader; in the data active means inhibition above about 10%
Target sequence (P18177 whole entry, looked up): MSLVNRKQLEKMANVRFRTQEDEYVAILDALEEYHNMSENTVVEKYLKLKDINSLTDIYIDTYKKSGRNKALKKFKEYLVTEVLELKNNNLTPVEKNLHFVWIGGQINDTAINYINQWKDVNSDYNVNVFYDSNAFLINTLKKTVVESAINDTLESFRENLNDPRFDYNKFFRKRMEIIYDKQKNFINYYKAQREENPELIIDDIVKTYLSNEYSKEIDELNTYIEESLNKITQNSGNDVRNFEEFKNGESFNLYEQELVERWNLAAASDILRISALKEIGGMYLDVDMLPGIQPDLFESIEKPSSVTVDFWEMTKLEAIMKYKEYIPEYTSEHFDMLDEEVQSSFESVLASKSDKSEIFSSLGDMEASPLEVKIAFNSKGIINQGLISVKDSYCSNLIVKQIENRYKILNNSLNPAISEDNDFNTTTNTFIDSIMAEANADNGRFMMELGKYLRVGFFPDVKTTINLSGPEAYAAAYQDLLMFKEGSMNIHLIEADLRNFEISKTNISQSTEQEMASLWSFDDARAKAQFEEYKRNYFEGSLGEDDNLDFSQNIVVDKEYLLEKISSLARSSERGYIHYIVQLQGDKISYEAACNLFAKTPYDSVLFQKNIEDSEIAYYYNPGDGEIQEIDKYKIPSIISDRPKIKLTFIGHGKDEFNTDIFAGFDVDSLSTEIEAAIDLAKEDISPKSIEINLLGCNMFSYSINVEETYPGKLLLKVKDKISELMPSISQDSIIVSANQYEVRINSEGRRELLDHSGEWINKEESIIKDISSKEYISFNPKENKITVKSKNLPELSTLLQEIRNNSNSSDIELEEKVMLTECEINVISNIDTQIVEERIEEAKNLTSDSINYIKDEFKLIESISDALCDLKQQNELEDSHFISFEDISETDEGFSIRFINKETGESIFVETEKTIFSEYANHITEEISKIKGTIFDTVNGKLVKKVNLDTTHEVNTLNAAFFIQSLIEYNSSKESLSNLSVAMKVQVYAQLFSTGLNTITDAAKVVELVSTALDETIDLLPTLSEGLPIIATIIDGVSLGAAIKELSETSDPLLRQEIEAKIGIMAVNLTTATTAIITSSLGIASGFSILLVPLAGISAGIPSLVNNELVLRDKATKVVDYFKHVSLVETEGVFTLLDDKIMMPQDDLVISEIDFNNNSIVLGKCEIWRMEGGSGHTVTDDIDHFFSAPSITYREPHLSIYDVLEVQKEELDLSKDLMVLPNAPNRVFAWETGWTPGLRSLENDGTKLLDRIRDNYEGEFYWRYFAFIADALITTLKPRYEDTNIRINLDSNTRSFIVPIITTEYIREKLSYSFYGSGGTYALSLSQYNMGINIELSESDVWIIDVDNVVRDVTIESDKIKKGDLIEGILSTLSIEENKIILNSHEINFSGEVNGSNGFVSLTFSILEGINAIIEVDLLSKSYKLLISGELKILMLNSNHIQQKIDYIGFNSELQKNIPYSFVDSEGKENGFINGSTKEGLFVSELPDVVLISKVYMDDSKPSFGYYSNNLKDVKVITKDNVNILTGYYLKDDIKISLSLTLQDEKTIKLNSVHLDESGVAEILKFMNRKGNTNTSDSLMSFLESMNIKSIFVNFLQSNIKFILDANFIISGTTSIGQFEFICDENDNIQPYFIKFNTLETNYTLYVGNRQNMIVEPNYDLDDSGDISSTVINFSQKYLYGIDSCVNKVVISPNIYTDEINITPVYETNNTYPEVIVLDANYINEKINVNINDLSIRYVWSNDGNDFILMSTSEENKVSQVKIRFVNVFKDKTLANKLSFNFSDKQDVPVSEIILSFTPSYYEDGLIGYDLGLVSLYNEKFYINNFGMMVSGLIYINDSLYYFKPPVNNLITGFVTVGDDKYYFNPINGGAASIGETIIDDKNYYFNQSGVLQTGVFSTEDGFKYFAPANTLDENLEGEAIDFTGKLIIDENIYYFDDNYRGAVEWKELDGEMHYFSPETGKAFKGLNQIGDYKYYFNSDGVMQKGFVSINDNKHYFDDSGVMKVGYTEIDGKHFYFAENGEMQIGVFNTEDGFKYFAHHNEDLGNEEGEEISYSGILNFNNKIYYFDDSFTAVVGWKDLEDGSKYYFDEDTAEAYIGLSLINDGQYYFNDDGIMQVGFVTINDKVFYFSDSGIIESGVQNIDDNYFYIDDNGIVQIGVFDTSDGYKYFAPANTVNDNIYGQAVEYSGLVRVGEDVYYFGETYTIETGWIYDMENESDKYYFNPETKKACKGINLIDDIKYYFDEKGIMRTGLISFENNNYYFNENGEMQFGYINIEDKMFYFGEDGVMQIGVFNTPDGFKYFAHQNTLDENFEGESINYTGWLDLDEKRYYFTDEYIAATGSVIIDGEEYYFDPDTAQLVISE
BioA inh: BioA (M. tuberculosis) enzyme inhibition; purified M. tuberculosis BioA enzyme, plate reader; 360,000 compounds, 0.096% hits; inhibition, % at 9.99 µM; in the data active means inhibition above about 40%
PrP 5UTR inh: suppresses PrP 5' UTR mRNA reporter expression. cell-based PrP 5' UTR mRNA reporter, plate reader. 340,000 compounds, 0.35% hits. inhibition, % (concentration not given with the values); in the data active means inhibition above about 52%; further: 0 = median of the neutral control wells
FadD28 binding: M. tuberculosis FadD28 bisubstrate binding inhibition. AID 588549. 360,000 compounds, 0.22% hits. FadD28 bisubstrate probe binding, fluorescence polarization. inhibition, % at 12.5 µM; in the data active means inhibition above about 8.5%, passing the limit was not always enough
PfHsp40 yeast: compounds rescuing yeast from Plasmodium falciparum HSP40 toxicity; 340,000 compounds, 0.68% hits; S. cerevisiae expressing PfHsp40, growth rescue, ATP luminescence; AID 504582; growth rescue, % at 12.5 µM; in the data active means growth rescue above about 28%, passing the limit was not always enough;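 further: yeast W303a lacking pdr1 and pdr3 grown in galactose medium; growth measured after three days at 30 °C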
Starred values were filed as active, the others as inactive; u = inconclusive; x = not tested or not shown.

SMILES	TcdB GH inh	BioA inh	PrP 5UTR inh	FadD28 binding	PfHsp40 yeast
O=C(C[C@H]1CC[C@@H]2[C@H](COC[C@@H](O)CN2Cc2ccccc2)O1)N[C@H]1CCN(Cc2ccccc2)C1	-3	1	x	x	x
O=C(NC(=S)NCc1nc2ccccc2[nH]1)c1ccccc1F	3	x	-131	8.9*	0
COc1ccc(-c2csc(/C(C#N)=C\c3ccc(O)c([N+](=O)[O-])c3)n2)cc1OC	1	5	-15	9.5*	0
C[C@@H]1CN([C@@H](C)CO)C(=O)c2cccc(NC(=O)Nc3ccc4c(c3)OCO4)c2O[C@@H]1CN(C)C(=O)Nc1cccc2ccccc12	0	1	x	x	x
C[C@H]1[C@H](OC(=O)CCC(=O)NCc2ccc(C(=O)O)cc2)O[C@@H]2O[C@@]3(C)CC[C@H]4[C@H](C)CC[C@@H]1C24OO3	x	-1	-18	-1	188*
C[C@@H]1CCCCO[C@@H](CN(C)C(=O)Nc2ccccc2)[C@H](C)CN([C@@H](C)CO)C(=O)c2cc(NC(=O)CCCN(C)C)ccc2O1	0	-1	x	x	x
CCC(=O)N1CCN(c2ccc(NC(=O)c3ccc4c(c3)OCO4)cc2)CC1	x	-2	-25	-4	1
C[C@H](CO)N1C[C@H](C)[C@H](CN(C)S(=O)(=O)c2ccccc2)Oc2ccc(NC(=O)Nc3cccc4ccccc34)cc2CC1=O	0	-7	x	x	x
Cc1c(Cl)cccc1NC(=S)N(Cc1cccnc1)Cc1ccccc1Cl	0	x	-18	-3	35*
CCOc1ccc(NCc2cc3c(C(C)(C)C)nn(-c4ccccc4)c3[nH]c2=O)cc1	1	0	0	-1	43*
CC(=O)Nc1cnc(-c2ccccc2O)cn1	12*	-2	x	-3	x
CC(C)CC(NC(=O)CCCNC(=O)CCC(=O)OC1O[C@H]2OC3(C)CC[C@H]4[C@H](C)CCC(C1C)C24OO3)C(=O)O (some centres undefined)	1	-3	2	0	196*
CN(C)C(=O)C[C@@H]1C=C[C@@H](NC(=O)NC2CCCC2)[C@H](CO)O1	-1	0	x	x	x
CCCNC(=O)C[C@H]1CC[C@H]2[C@H](COc3ccc(NC(=O)c4cc(F)cc(F)c4)cc3C(=O)N2C)O1	x	9	x	x	x
O=C(CN1C(=O)CCC1=O)NNc1ccc2ccccc2c1	82*	0	-3	-5	0
Fc1cccc2sc(Nc3nnc(-c4ccco4)o3)nc12	x	-1	-55	-2	74*
NNC(=O)c1ccc([N+](=O)[O-])c(CS(=O)(=O)c2ccc(Cl)cc2)c1	x	x	-33	0	1
Cc1cc(C)c(C)c(OCCOCCN2CCN(C)CC2)c1	x	x	-14	1	123*
Cc1noc(C)c1NC(=O)Nc1cccc2c1O[C@@H](CN(C)C(=O)NC1CCCCC1)[C@H](C)CN([C@H](C)CO)C2=O	x	-1	x	x	x
Cc1ccc(NC(=O)c2ccccc2NS(=O)(=O)c2ccc(Cl)s2)cc1	x	3	-60	1	80*
Cc1ccc(NC(=S)c2nc3ccccc3[nH]2)c(C)c1	x	-1	-62	-11	331*
N#C[C@H]1[C@H](c2ccc(C3=CCCC3)cc2)[C@H](CO)N1c1nc(-c2ccccc2)cs1	0	0	x	x	x
O=Cc1cc(N=Nc2ccccc2Cl)ccc1O	1	x	-30	0	211*
O=C1CN(CC(=O)N2CCCCC2)c2ccccc2O1	x	1	-45	-3	125*
COc1ccc(S(=O)(=O)Nc2ccc3c(c2)C(=O)N([C@@H](C)CO)C[C@@H](C)[C@@H](CN(C)C(=O)NC2CCCCC2)OCCCC[C@@H](C)O3)cc1	1	0	x	x	x
SMILES	TcdB GH inh	BioA inh	PrP 5UTR inh	FadD28 binding	PfHsp40 yeast
COc1ccc(Nc2ncc(C#N)c(N)n2)c(OC)c1	1	7	-8	-2	66*
Cc1noc(C)c1S(=O)(=O)Nc1ccc2c(c1)C(=O)N([C@H](C)CO)C[C@@H](C)[C@H](CN(C)Cc1ccc(C(=O)O)cc1)O2	0	-1	x	x	x
COc1ccc(CN(C)C[C@@H]2OCCCC[C@H](C)Oc3ccc(NS(=O)(=O)c4ccc(OC)cc4)cc3C(=O)N([C@H](C)CO)C[C@@H]2C)cc1	x	6	x	x	x
O=C(CSc1nc2ccccc2[nH]1)NC1CCCc2ccccc21 (centres undefined)	13*	x	-8	u	-2
C/C(=N\Nc1ccc([N+](=O)[O-])cc1)c1ccc(O)cc1	7	x	-55	0	180*
Cc1ccc(S(=O)(=O)Nc2ccc3c(c2)C(=O)N([C@H](C)CO)C[C@@H](C)[C@H](CN(C)CC2CCCCC2)OCCCC[C@@H](C)O3)cc1	1	0	x	x	x
CC(NC(=S)NC1CCC(C(C)(C)C)CC1)c1ccccc1 (centres undefined)	-1	-1	-13	-4	71*
O=S(=O)(O)c1ccc(N=Nc2ccccc2)cc1	0	1	-19	-3	-1
Cc1noc(C)c1S(=O)(=O)N(C)C[C@@H]1OCCCC[C@H](C)Oc2ccc(NS(=O)(=O)c3ccc(Cl)cc3)cc2C(=O)N([C@H](C)CO)C[C@@H]1C	0	1	x	x	x
C[C@H]1CN([C@@H](C)CO)C(=O)Cc2cc(NC(=O)NC3CCCCC3)ccc2O[C@@H]1CN(C)Cc1ccc(C(=O)O)cc1	-1	5	x	x	x
CCC(=O)Nc1ccc2c(c1)OC[C@@H](C)N(C(=O)NC(C)C)C[C@@H](C)[C@@H](OC)CN(C)C2=O	18*	-2	x	x	x
O=C(O)c1cc(-c2ccccc2)nc2ccccc12	2	-1	-3	0	-1
CO[C@@H]1CN(C)C(=O)c2ccc(NC(=O)c3cc(C)on3)cc2OC[C@@H](C)NC[C@H]1C	-2	0	x	x	x
O=C(C[C@@H]1CC[C@@H]2[C@H](COC[C@H](O)CN2C(=O)Nc2cc(Cl)cc(Cl)c2)O1)N1CCCCC1	0	1	x	x	x
CCOC(=O)c1ccc[n+](CC(=O)c2ccc(NC(=O)c3ccccc3)cc2)c1	12*	-2	3	-2	2
CCn1c2ccccc2c2nc3cc(C(=O)O)ccc3nc21	1	x	-9	-7	u
O=C(CN1CCCC1)N/N=C/c1c(O)ccc2ccccc12	-30	-1	28	0	52*
COc1ccc2c(c1)C(=O)CCC2c1ccccc1 (centres undefined)	0	1	-19	-1	u
C[C@H]1CN([C@@H](C)CO)C(=O)Cc2cc(NC(=O)CCC(F)(F)F)ccc2O[C@@H]1CN(C)Cc1ccc2c(c1)OCO2	0	5	x	x	x
CCCCCCCCCC[n+]1cccc2c3ccccc3ccc21	2	x	-17	-15	133*
CC(=O)NC(c1cccc([N+](=O)[O-])c1)c1ccc2cccnc2c1O (centres undefined)	-2	0	31	-3	194*
C[C@H](CO)N1C[C@H](C)[C@H](CN(C)C(=O)c2ccccc2)Oc2cc(C#CC3(O)CCCC3)ccc2S1(=O)=O	1	1	x	x	x
Cc1nn2cc(-c3cccc(Cl)c3)cnc2c1Br	10*	x	-74	1	2
NC(=O)c1cc(-c2csc(NCCc3ccccc3)n2)ccc1O	-4	1	-20	15*	0
C[C@@H]1CN([C@@H](C)CO)S(=O)(=O)c2ccc(C#CC3CC3)cc2O[C@H]1CN(C)C(=O)c1ccccc1	1	0	x	x	x
COC(=O)c1ccccc1NC(=O)N1C[C@@H]2C[C@@H](C1)c1cccc(=O)n1C2	0	-1	-9	-1	-1
Cc1ccc(CC(=O)Nc2nc3ccccc3s2)cc1	x	-2	-30	-2	4
Oc1cccc(C(Nc2nccs2)c2ccc3cccnc3c2O)c1 (centres undefined)	1	x	13	-1	215*
